This is an account of results in PubChem BioAssay (NCI).

Among the test systems are NCI-H23 lung; NCI-H322M lung; HOP-62 NSCLC; NCI-H460 lung; HOP-92 NSCLC; NCI-H522 lung; A549/ATCC NSCLC; 786-0 renal; DU-145 prostate.
Holding throughout (experiment): NCI-60 one-dose screen, 48 h (100 = growth as untreated, 0 = no growth, -100 = all killed)
What all share (conditions): 10 µM unless noted

The panel holds about 83,000 compounds, 20% with a hit somewhere; the sample as a whole holds those more often.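 The test compound was applied at a single concentration to cells in 96-well plates for 48 hours, and percent growth was recorded.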 Values without a mark were called inactive. The source made the active and inactive calls. Rule for the calls: active = growth percent below 10; inactive = the rest.

For the molecule `O=c1oc2ccc(Br)cc2c(=O)n1-c1ccc(Br)cc1F`, the growth is -38.4% (active) in the experiment on NCI-H23 lung; 2.56% (active) in the experiment on NCI-H322M lung; -4.63% (active) in the experiment on HOP-62 NSCLC; 1.55% (active) in the experiment with NCI-H460 lung; -13.7% (active) in the experiment on HOP-92 NSCLC; 6.36% (active) in the experiment on NCI-H522 lung. Further, the growth in the experiment on A549/ATCC NSCLC was 13%; with 786-0 renal, 1.72% (active); with DU-145 prostate it was 13.8%.
Take `CCCCN1CCN(c2ccc3nc(-c4ccc5nc(-c6ccc(OC)c(OC)c6)[nH]c5c4)[nH]c3c2)CC1`: the growth in the experiment on NCI-H23 lung is -66.1% (active); with NCI-H322M lung it was 10.1%; in the experiment with HOP-62 NSCLC, -1.2% (active); in the experiment with NCI-H460 lung, -35% (active); in the experiment with HOP-92 NSCLC, 60.7%; with NCI-H522 lung, -36.8% (active). Moreover, the growth in the experiment with A549/ATCC NSCLC was 28.4%; in the experiment with 786-0 renal, -85.9% (active); with DU-145 prostate, 2.42% (active).
Take `Cc1cccc2c(=O)c3c(sc12)c(NCCCNCCO)nc1ccccc13`: the growth was 55% in the experiment on NCI-H23 lung; 63.3% in the experiment with NCI-H322M lung; 41.6% with HOP-62 NSCLC; 19.3% in the experiment on NCI-H460 lung; 29.4% with HOP-92 NSCLC; 58.6% with NCI-H522 lung. The growth with A549/ATCC NSCLC was 39.4%; in the experiment on 786-0 renal, 52.8%; with DU-145 prostate it was 35%.
Regarding `COc1ccccc1C1=C(Br)C(=O)c2nc(C)ccc2C1=O`, the growth with NCI-H23 lung is 93.4%; in the experiment on NCI-H322M lung, 100%; in the experiment with HOP-62 NSCLC, 106%; in the experiment on NCI-H460 lung it was 99.4%; in the experiment on HOP-92 NSCLC, 86.3%; with NCI-H522 lung it was -38% (active). The growth was 109% with A549/ATCC NSCLC, 104% with 786-0 renal and 109% in the experiment on DU-145 prostate.
Take `S=C1CCCC(=S)N1`: the growth was 101% with NCI-H23 lung; 107% with NCI-H322M lung; 88% in the experiment with HOP-62 NSCLC; 106% with NCI-H460 lung; 105% with HOP-92 NSCLC; 96.6% with NCI-H522 lung. For the same molecule, the growth in the experiment with A549/ATCC NSCLC is 98.3%; in the experiment on 786-0 renal, 107%; with DU-145 prostate, 111%.
With `COC(=O)c1c2c(c(C)[n+]([O-])c1C)C(=O)C=C(NCc1ccc(F)c(F)c1)C2=O`, the growth in the experiment with NCI-H23 lung was -76% (active); with NCI-H322M lung, -15.7% (active); with HOP-62 NSCLC, -11.8% (active); in the experiment on NCI-H460 lung, -26.3% (active); in the experiment on HOP-92 NSCLC, -37.9% (active); with NCI-H522 lung it was -53.1% (active). Besides, the growth in the experiment on A549/ATCC NSCLC is -24.4% (active); with 786-0 renal it was -3.8% (active); in the experiment on DU-145 prostate, -99.6% (active).
On to `O=C(Nc1nc2c(s1)CCc1c-2c(Br)n(Cc2ccccc2)c1Br)c1ccccc1`, for which the growth is 79.9% in the experiment with NCI-H23 lung; 58.9% in the experiment on NCI-H322M lung; 32.8% with HOP-62 NSCLC; 40.8% in the experiment with NCI-H460 lung; 31.2% with HOP-92 NSCLC; 61.9% with NCI-H522 lung. For the same molecule, the growth in the experiment with A549/ATCC NSCLC was 67.2%; with 786-0 renal it was 56.7%; in the experiment on DU-145 prostate, 74.5%.
For `CCOc1ccccc1CN1CCc2nc3cc(C(C)(C)C)[nH]n3c(=O)c2C1`, the growth is 97% in the experiment with NCI-H23 lung; 101% in the experiment with NCI-H322M lung; 99.6% in the experiment with HOP-62 NSCLC; 107% in the experiment with NCI-H460 lung; 112% in the experiment on HOP-92 NSCLC; 77.1% in the experiment with NCI-H522 lung. The growth was 112% with A549/ATCC NSCLC, 90.8% in the experiment with 786-0 renal and 115% with DU-145 prostate.
Consider `O=C(Cn1cc(COc2ncnc3c2cnn3-c2ccccc2)nn1)Nc1ccccn1`, for which the growth in the experiment on NCI-H23 lung is 96.6%; in the experiment on NCI-H322M lung, 93.6%; with HOP-62 NSCLC it was 91.5%; in the experiment on NCI-H460 lung, 101%; in the experiment with HOP-92 NSCLC it was 75.2%; in the experiment on NCI-H522 lung, 87.6%. Further, the growth with A549/ATCC NSCLC was 94.2%; in the experiment on 786-0 renal, 104%; in the experiment with DU-145 prostate, 101%.
`NCCNc1nc2ccccc2c2c(=O)c3cc(F)cc(Cl)c3sc12`: the growth is 75.4% with NCI-H23 lung; -27.1% (active) in the experiment on NCI-H322M lung; -51.7% (active) in the experiment with HOP-62 NSCLC; -90% (active) with NCI-H460 lung; 40.8% in the experiment on HOP-92 NSCLC; -44.8% (active) in the experiment on NCI-H522 lung. In addition, the growth in the experiment with A549/ATCC NSCLC was -72.9% (active); in the experiment on 786-0 renal, -90.4% (active); in the experiment on DU-145 prostate it was -92.6% (active).
On to `Cc1ccc(F)cc1NC(=O)c1cc(Cl)ccc1Nc1ccccc1`, for which the growth was 60.1% in the experiment with NCI-H23 lung; 62.4% in the experiment on NCI-H322M lung; 83.9% in the experiment on HOP-62 NSCLC; 40.2% with NCI-H460 lung; 75.9% in the experiment with HOP-92 NSCLC; 47.7% in the experiment with NCI-H522 lung. The values for the growth in the experiment on A549/ATCC NSCLC, in the experiment on 786-0 renal and with DU-145 prostate were 42.3%, 68.1% and 69.6%, respectively.
As for `Cn1c(=O)n(C)c2cc(CNCCNc3ccnc4cc(Cl)ccc34)ccc21`, the growth is 95.3% in the experiment with NCI-H23 lung; 95.4% in the experiment on NCI-H322M lung; 78.1% in the experiment on HOP-62 NSCLC; 2.02% (active) in the experiment with NCI-H460 lung; 55.9% with HOP-92 NSCLC; 94.9% in the experiment with NCI-H522 lung. For the same molecule, the growth is 70.3% in the experiment with A549/ATCC NSCLC, 1.49% (active) with 786-0 renal and 74.8% in the experiment with DU-145 prostate.
As to `COc1ccc2sc3c(NCCCN)nc4ccccc4c3c(=O)c2c1`, the growth was 80.7% in the experiment with NCI-H23 lung; 68.9% in the experiment on NCI-H322M lung; 57.2% with HOP-62 NSCLC; -73.3% (active) with NCI-H460 lung; 33.9% in the experiment on HOP-92 NSCLC; 18.7% in the experiment on NCI-H522 lung. For the same molecule, the growth in the experiment on A549/ATCC NSCLC was -44.8% (active); in the experiment with 786-0 renal, 42.3%; with DU-145 prostate, -6.46% (active).
With `Cc1ccc2c(n1)C(=O)C(Oc1ccc(Br)cc1)=CC2=O`, the growth in the experiment with NCI-H23 lung was 94.5%; in the experiment on NCI-H322M lung, 99.6%; with HOP-62 NSCLC it was 116%; in the experiment with NCI-H460 lung, 99.1%; in the experiment on HOP-92 NSCLC it was 108%; with NCI-H522 lung, -27% (active). Moreover, the values for the growth with A549/ATCC NSCLC, in the experiment with 786-0 renal and in the experiment on DU-145 prostate were 100%, 104% and 110%, respectively.
Consider `c1ccc2c(c1)oc1cc3sccc3nc12`, for which the growth in the experiment on NCI-H23 lung was 101%; with NCI-H322M lung it was 99.2%; with HOP-62 NSCLC, 89.5%; in the experiment on NCI-H460 lung, 104%; in the experiment with HOP-92 NSCLC, 95.1%; in the experiment with NCI-H522 lung it was 93%. The growth was 102% in the experiment on A549/ATCC NSCLC, 96.1% with 786-0 renal and 114% in the experiment with DU-145 prostate.
